Measurements from PubChem BioAssay (EPA / NIEHS).
Records with an inconclusive call do not appear. Calls of active or inactive are those of the source. How the source made its calls: active means hit-call score of the fitted dose curve at least 0.9, where 1 is the maximum; inconclusive means response in the unintended direction; inactive means score below 0.9.

biological target: human Vitamin D Receptor (VDR), VDR (gene 7421) (UniProt P11473); assay: ATG_VDR_TRANS: Attagene TRANS-FACTORIAL HepG2 Assay for human Vitamin D Receptor (VDR) (AID 2283022)
Sequence (P11473 whole entry, looked up): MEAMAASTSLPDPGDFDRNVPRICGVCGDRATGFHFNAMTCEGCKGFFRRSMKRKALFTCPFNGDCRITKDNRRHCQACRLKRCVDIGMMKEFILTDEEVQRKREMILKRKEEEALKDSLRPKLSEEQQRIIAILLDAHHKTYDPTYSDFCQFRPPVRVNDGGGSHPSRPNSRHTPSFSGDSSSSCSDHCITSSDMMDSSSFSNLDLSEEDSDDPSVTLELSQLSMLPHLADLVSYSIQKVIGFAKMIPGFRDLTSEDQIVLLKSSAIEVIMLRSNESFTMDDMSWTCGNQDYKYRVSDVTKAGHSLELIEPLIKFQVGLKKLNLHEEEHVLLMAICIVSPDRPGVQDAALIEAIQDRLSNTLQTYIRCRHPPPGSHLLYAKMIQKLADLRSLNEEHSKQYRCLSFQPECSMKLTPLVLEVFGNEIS
Experimental: ATG_TRANS is a cell-based, multiplexed-readout assay that uses HepG2, a human liver cell line, with measurements taken at 24 hours after chemical dosing in a 24-well plate.ATG_VDR_TRANS is one of 30 assay component(s) measured or calculated from the ATG_TRANS assay. It is designed to make measurements of mRNA induction, a form of inducible reporter, as detected with fluorescence intensity signals by Reverse transcription polymerase chain reaction (RT-PCR) and Capillary electrophoresis technology.Data from the assay component ATG_VDR_TRANS was analyzed into 1 assay endpoint. This assay endpoint, ATG_VDR_TRANS, was analyzed in the positive analysis fitting direction relative to DMSO as the negative control and baseline of activity. Using a type of inducible reporter, measures of mRNA for gain-of-signal activity can be used to understand the reporter gene at the transcription factor-level as they relate to the gene VDR. Furthermore, this assay endpoint can be referred to as a primary readout, because this assay has produced multiple assay endpoints where this one serves a reporter gene function. To generalize the intended target to other relatable targets, this assay endpoint is annotated to the nuclear receptor intended target family, where the subfamily is non-steroidal.
Human liver HepG2 cells are transiently transfected with multiple reporter transcription units (MRTUs) in 6-well plates using FuGene 6 reagent (Roche; 3 ml FuGene/1 mg DNA). The MRTU constructs are regulated by a cis-regulating element (promoter). […] A major difference between the CIS and TRANS system is that in CIS activities of endogenous TFs are measured, whereas the TRANS assay evaluates changes in activities of exogenous, chimeric NR-Gal4 proteins. […] At the end of 24 hour incubation, total RNA was isolated using TriZol reagent (Invitrogen). The isolated RNA is then reverse-transcribed using oligo(dT) primer and Mo-MLV reverse transcriptase (Invitrogen) with DNAse I (Ambion) treatment for 30 min. The one-tenth of the produced cDNA was amplified by PCR using Taq DNA polymerase (Invitrogen) and two reporter sequence-specific primers. The PCR products were fluorescently labeled by primer extension with 6-arboxyfluorescein (6-FAM) 5'-labeled reporter sequence-specific primer (2 min at 95 C, 20 s at 68 C and 10 min at 72 C) and these products were digested with 5U of HpaI (New England Biolabs) for 2h at 37 C. The fragments were purified using Qiaquick PCR columns (Qiagen), analyzed on an ABI 3130xL genetic analyzer (Applied Biosystems) with peak positions identified by using a set of X-rhodamine (ROX)-labeled MapMarker1000 molecular weight standards (BioVentures). The raw capillary electrophoresis data was processed using Attagraph software (Attagene).

outcome, inactive:
CC1=CC(=O)NS(=O)(=O)O1, CCC(C)(O)CCC=C(C)C (stereo not given), C=CC[N+](C)(C)CC=C, O=C(Oc1ccccc1)c1ccc(O)cc1, O=C1O[C@@H]2[C@@H](O)[C@H](O)O[C@@H]2[C@H]1O, COCCOCCOCCOCCOCCO, CC(=O)C(C)=O, CCN(CC)c1ccc2c(-c3ccccc3C(=O)O)c3ccc(=[N+](CC)CC)cc-3oc2c1, CC(C)(C)c1cc(CCC(=O)NN)cc(C(C)(C)C)c1O, C[C@H]1C[C@H]2[C@@H]3CCC4=CC(=O)C=C[C@]4(C)[C@@]3(F)[C@@H](O)C[C@]2(C)[C@@]1(O)C(=O)COP(=O)(O)O, CCCCCCCCCCCCCCCCCC(=O)OCC(CC)CCCC (stereo not given), CCCc1c(OCCCOc2ccc(OCC(=O)O)cc2)ccc(C(C)=O)c1O, O=C(O)c1cccc(C(F)(F)F)c1, O=C(O)c1snc(Cl)c1Cl, COc1nc(C)nc(N)n1, C=C(C)C(=O)Nc1ccc(Cl)c(Cl)c1, CNCCCC12CCC(c3ccccc31)c1ccccc12, CC1=CCC2C(C1)C2(C)C (stereo not given), O=C(COc1ccc(Cl)cc1)N1CCN(Cc2ccc3c(c2)OCO3)CC1, CC(=O)OCCC(C)CC(C)(C)C (stereo not given), CCCC(=O)C(C)=O, CC(=O)OCC=Cc1ccccc1, CCCCC(CC)COCCC#N (stereo not given), O=C(O)c1ccc([N+](=O)[O-])cc1, NCCCCCCN, CC(O)C(C)O (stereo not given), CCC(=O)/C=C/C1C(C)=CCCC1(C)C (stereo not given), Clc1ccc(Cl)c(Cl)c1Cl, O=Cc1ccc(Cl)c([N+](=O)[O-])c1, CCCCc1ccc(N)cc1, CN(C)CCCN, C=O, O=C1NC(=O)c2ccccc21, Fc1c(F)c(F)c(Br)c(F)c1F, N#Cc1nc(Cl)c(Cl)c(Cl)c1Cl, CC(C)=CCC[C@H](C)CC=O, C[C@]12CC[C@H]3[C@@H](CCC4=CC(=O)CC[C@@]43C)[C@@H]1CC[C@@H]2C(=O)CO, Nc1cc([N+](=O)[O-])ccc1O, O=C(OCc1ccccc1)C(=O)OCc1ccccc1, O=Cc1ccc(F)cc1
